Assay results published in PubChem BioAssay (Tox21).
Results filed as inconclusive are left out. Entries that show only a call come without a potency. Calls of active or inactive are those of the source. Unless noted, the call rests on the fitted dose curve.

Tests used:
[1] = Nuclear factor erythroid 2-related factor 2/antioxidant responsive element (Nrf2/ARE) small molecule agonists: qHTS cell viability counter screen in human keratinocytes (AID 1919968; active means well fitted curve in the direction sought with a large enough effect in the repeat runs; an effect the other way counts as inactive or inconclusive; further: nearly all actives have a fitted effect of over 55% in size; further: potency means the concentration at half of the fitted maximal effect)
Outline: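 Cells of the KeratinoSens line were plated at 1,500 per well and left for 5 h before compound transfer from DMSO stocks. After a 23 h incubation (37 C, 5% CO2), CellTiter-Fluor was added. Signal was taken as fluorescence intensity 1 h later.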

[2] = Nuclear factor erythroid 2-related factor 2/antioxidant responsive element (Nrf2/ARE) small molecule agonists: luciferase reporter gene qHTS assay in human keratinocytes (AID 1919969); further: nearly all actives have a fitted effect of over 35% in size; further: potency means the concentration at half of the fitted maximal effect
[3] = biological target: Gonadotropin-releasing hormone receptor (Homo sapiens) (UniProt P30968); assay: Human gonadotropin-releasing hormone receptor (GnRHR) small molecule agonists, calcium flux assay in GnRHR-HEK293 cells (AID 1920063); further: nearly all actives have a fitted effect of over 35% in size
Outline: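 Compounds dissolved in DMSO are pin-transferred onto dye-loaded GnRHR-HEK293 cells, which were seeded 18 h before at 37 C/5% CO2. Calcium signal is read as fluorescence intensity at 1 s intervals for 3 min.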

[4] = biological target: KiSS-1 receptor (Homo sapiens) (UniProt Q969F8); assay: Human kisspeptin (KISS1R) small molecule agonists, calcium flux assay in KISS1R-HEK293 cells (AID 1920064; active means well fitted curve in the direction sought with a large enough effect in the repeat runs; an effect the other way counts as inactive or inconclusive)
Outline: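 Cell line: HEK293, stable human KISS1R. Dye loading 1 h at 37 C after 18 h culture. Read: kinetic fluorescence, 480/540 nm, 3 min at 1 s intervals.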

[5] = G protein-coupled receptor (GPCR) small molecule agonists, calcium flux assay: HEK293 wild type cell line counter screen (AID 1920065)
Outline: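 Tox21 10K compounds, 15 concentrations each in triplicate, pin-transferred in DMSO onto dye-loaded cells; kinetic read at 480/540 nm for 3 min, 1 s intervals.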

[6] = p53 small molecule agonists, cell-based qHTS assay with human liver microsomes (AID 1963577)
Outline: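 Compounds act here after metabolic activation: human liver microsomes and NADPH, both at 0.5 mg/mL final, were co-added to p53RE-bla cells. Incubation ran 16 h at 37 C, followed by LiveBLAzer detection.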

[7] = p53 small molecule agonists, cell-based qHTS assay with rat liver microsomes (AID 1963578)
Outline: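 Read-out is beta-lactamase reporter fluorescence (LiveBLAzer, 2 h, room temperature, dark) in p53RE-bla cells treated 16 h at 37 C with compound, rat liver microsomes and NADPH, both 0.5 mg/mL final.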

[8] = p53 small molecule agonists, cell-based qHTS assay with human liver microsomes: qHTS cell viability counter screen (AID 1963579); further: nearly all actives have a fitted effect of over 45% in size
Outline: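 Cells carrying the p53 response-element beta-lactamase reporter are treated for 16 h at 37 C with test compounds in the presence of human liver microsomes and NADPH (both 0.5 mg/mL final); ATP-based CellTiter-Glo luminescence then reports viability.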

[9] = p53 small molecule agonists, cell-based qHTS assay with rat liver microsomes: qHTS cell viability counter screen (AID 1963580); further: nearly all actives have a fitted effect of over 45% in size
Outline: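 Rat liver microsome (0.5 mg/mL final) and NADPH (0.5 mg/mL final) co-incubation with compounds for 16 h at 37 C on HCT-116 p53RE-bla cells; cytotoxicity taken from intracellular ATP luminescence.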

[10] = p53 small molecule agonists, cell-based qHTS assay: qHTS cell viability counter screen (AID 1963581); further: nearly all actives have a fitted effect of over 45% in size
Outline: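 ATP content measured by luminescence in HCT-116 p53RE-bla cells treated 16 h at 37 C, same wells as the reporter screen.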

[11] = p53 small molecule agonists, cell-based qHTS assay (AID 1963582; active means well fitted activation curve with a large enough effect in the signal ratio in the repeat runs, not every such curve was filed as active; the % refers to the signal ratio)
Outline: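 16 h compound exposure (37 C) of p53 response element–bla cells, preceded by 5 h recovery at 37 C/5% CO2; read-out via LiveBLAzer B/G FRET substrate, 2 h RT, fluorescence intensity.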

[12] = cAMP Responsive Elements (CRE) small molecule agonists, cell-based qHTS assay (AID 1963590)
Outline: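 HEK 293T cells stably bearing CRE-bla were plated at 2,000 cells per well and rested 18 h. Compounds, positive controls or DMSO were added for 3 h at 37 C. LiveBLAzer B/G substrate was then loaded for 2 h at room temperature.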

[13] = biological target: Beta-2 adrenergic receptor (Homo sapiens) (UniProt P07550); assay: Adrenergic beta2 receptor (ADRB2) small molecule antagonists, cell-based qHTS assay (AID 1963592); further: series mostly up to about 92 µM; nearly all actives have a fitted effect of over 50% in size
Outline: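 Assay format: CHO-ADRB2 cells, 18-20hr seeding at 37C/5% CO2, then compound plus 1nM isoproterenol agonist mix for 0.5hr RT. Homogeneous time-resolved fluorescence cAMP detection after 1hr, expressed as 665/615 nm ratio.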

[14] = biological target: D(2) dopamine receptor (Homo sapiens) (UniProt P14416); assay: Dopamine D2 receptor (DRD2) small molecule agonists, cell-based qHTS assay (AID 1963594); further: nearly all actives have a fitted effect of over 35% in size
Outline: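 cAMP accumulation in DRD2-HEK293 cells measured by HTRF after 1 h detection; compounds added 10 min before NKH477 (200nM […]) forskolin-analogue stimulation, 30 min at room temperature, with Ro20-1724 present at 0.1 mM final.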

[15] = biological target: D(2) dopamine receptor (Homo sapiens) (UniProt P14416); assay: Dopamine D2 receptor (DRD2) small molecule antagonists, cell-based qHTS assay (AID 1963595; active means well fitted inhibition curve with a large enough effect in the signal ratio in the repeat runs, with a control signal flat; the % refers to the signal ratio)
Outline: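 Stable D2 receptor HEK293 line, 24 h after seeding. Compound preincubated 10 min, then quinpirole (12 nM) with forskolin analogue NKH477 (200 nM), 30 min, room temperature. Detection by time-resolved FRET of cAMP.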

[16] = biological target: 5-hydroxytryptamine receptor 2A (Homo sapiens) (UniProt P28223); assay: 5-hydroxytryptamine receptor 2A (HTR2A) small molecule antagonists, cell-based qHTS assay (AID 1963586); further: nearly all actives have a fitted effect of over 45% in size
Outline: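 CHO cells stably expressing human HTR2A were plated for 18 h at 37 C, then loaded with calcium dye for 1 h. Compounds were preincubated 5 min at room temperature before DOI (4 nM solution) was added. Kinetic fluorescence was read for 3 min.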

[17] = biological target: 5-hydroxytryptamine receptor 2A (Homo sapiens) (UniProt P28223); assay: 5-hydroxytryptamine receptor 2A (HTR2A) small molecule agonists, cell-based qHTS assay (AID 1963587); further: nearly all actives have a fitted effect of over 30% in size
Outline: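 Kinetic calcium-flux fluorescence (2 min, 1 sec intervals) after compound addition in agonist mode. HTR2A-CHO cells were cultured 18 h, then dye-loaded 1 h at 37 C.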

[18] = biological target: Muscarinic acetylcholine receptor M1 (Homo sapiens) (UniProt P11229); assay: Cholinergic receptor muscarinic 1 (CHRM1) small molecule antagonists, cell-based qHTS assay (AID 1963588); further: nearly all actives have a fitted effect of over 40% in size
Outline: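 Compounds were tested at 15 concentrations in three independent runs. Dye-loaded CHRM1-CHO cells were exposed 5 min at room temperature before stimulation by acetylcholine added at 50nM. Intracellular calcium was read kinetically on FDSS for 3 min.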

[19] = biological target: Muscarinic acetylcholine receptor M1 (Homo sapiens) (UniProt P11229); assay: Cholinergic receptor muscarinic 1 (CHRM1) small molecule agonists, cell-based qHTS assay (AID 1963589); further: nearly all actives have a fitted effect of over 35% in size
Outline: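 Homogeneous fluorescence calcium flux, agonist mode. Human M1-expressing CHO cells; compound dosed at 15 concentrations, three independent runs; signal sampled every 1 sec.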

[20] = cAMP Responsive Elements (CRE) small molecule antagonists, cell-based qHTS assay (AID 1963591; active means well fitted inhibition curve with a large enough effect in the signal ratio in the repeat runs, not every such curve was filed as active; the % refers to the signal ratio)
Outline: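 First, CRE-bla HEK293T cells settled 18 h at 37 C. Next, compound and 0.25 uM final NKH477 were applied for 3 h. Last, LiveBLAzer B/G substrate was loaded for 2 h at room temperature.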

Chain of Muscarinic acetylcholine receptor M1 (Homo sapiens) (P11229 whole entry, looked up): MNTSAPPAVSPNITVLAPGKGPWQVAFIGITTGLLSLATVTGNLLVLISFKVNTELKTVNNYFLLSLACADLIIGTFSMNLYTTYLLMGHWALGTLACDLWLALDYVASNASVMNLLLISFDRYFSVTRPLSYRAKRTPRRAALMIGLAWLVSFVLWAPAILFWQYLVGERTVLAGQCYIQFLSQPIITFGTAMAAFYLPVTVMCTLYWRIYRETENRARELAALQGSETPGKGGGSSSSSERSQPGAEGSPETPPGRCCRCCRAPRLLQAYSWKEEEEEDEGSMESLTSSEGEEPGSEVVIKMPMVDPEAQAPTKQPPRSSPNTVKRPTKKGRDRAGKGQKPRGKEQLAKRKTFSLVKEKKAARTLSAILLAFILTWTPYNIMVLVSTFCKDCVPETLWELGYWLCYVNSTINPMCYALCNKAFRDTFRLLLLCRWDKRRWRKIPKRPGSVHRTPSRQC
Chain of Gonadotropin-releasing hormone receptor (Homo sapiens) (P30968 whole entry, looked up): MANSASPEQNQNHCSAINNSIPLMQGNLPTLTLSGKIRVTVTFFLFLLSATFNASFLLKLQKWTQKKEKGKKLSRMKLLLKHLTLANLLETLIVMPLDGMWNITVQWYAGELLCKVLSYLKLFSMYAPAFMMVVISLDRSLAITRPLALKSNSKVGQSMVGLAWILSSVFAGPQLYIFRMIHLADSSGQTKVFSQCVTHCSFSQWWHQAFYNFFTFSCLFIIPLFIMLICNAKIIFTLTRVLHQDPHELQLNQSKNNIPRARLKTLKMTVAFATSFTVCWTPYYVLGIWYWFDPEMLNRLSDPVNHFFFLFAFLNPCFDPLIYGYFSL
Chain of 5-hydroxytryptamine receptor 2A (Homo sapiens) (P28223 whole entry, looked up): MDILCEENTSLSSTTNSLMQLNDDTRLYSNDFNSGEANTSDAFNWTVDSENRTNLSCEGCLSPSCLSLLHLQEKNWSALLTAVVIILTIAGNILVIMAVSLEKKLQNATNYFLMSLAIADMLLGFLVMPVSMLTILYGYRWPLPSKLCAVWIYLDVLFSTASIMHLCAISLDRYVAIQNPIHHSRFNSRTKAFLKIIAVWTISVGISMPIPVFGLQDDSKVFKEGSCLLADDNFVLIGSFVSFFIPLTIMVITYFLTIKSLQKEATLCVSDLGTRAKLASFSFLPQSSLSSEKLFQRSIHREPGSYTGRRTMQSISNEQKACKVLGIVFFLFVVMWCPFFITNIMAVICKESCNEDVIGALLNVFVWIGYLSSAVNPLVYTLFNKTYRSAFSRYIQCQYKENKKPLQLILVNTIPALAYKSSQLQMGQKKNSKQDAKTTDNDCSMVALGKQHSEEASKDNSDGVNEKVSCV
Chain of D(2) dopamine receptor (Homo sapiens) (P14416 whole entry, looked up): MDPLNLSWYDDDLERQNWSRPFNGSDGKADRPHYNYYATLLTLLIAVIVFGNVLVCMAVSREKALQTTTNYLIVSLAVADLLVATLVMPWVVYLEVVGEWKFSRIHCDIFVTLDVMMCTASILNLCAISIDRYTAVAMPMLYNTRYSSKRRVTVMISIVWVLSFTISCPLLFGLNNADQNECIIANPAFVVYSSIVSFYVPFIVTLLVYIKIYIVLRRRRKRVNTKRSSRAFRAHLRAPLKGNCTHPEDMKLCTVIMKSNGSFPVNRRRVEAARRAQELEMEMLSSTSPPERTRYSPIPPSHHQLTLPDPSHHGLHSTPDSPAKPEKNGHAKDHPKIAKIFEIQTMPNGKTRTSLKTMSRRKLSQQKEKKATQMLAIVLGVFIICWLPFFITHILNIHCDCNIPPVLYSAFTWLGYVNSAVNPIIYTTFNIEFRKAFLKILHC
Chain of KiSS-1 receptor (Homo sapiens) (Q969F8 whole entry, looked up): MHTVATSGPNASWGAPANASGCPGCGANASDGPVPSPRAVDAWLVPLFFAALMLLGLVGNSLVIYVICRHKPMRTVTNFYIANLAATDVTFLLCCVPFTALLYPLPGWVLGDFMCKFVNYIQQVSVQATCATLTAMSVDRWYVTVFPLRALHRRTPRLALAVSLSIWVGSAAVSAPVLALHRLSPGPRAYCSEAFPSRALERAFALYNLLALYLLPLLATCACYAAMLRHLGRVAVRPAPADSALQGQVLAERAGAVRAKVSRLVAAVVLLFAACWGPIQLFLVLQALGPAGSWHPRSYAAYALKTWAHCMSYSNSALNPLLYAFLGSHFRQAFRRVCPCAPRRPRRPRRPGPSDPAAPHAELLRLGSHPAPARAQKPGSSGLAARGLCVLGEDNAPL
Chain of Beta-2 adrenergic receptor (Homo sapiens) (P07550 whole entry, looked up): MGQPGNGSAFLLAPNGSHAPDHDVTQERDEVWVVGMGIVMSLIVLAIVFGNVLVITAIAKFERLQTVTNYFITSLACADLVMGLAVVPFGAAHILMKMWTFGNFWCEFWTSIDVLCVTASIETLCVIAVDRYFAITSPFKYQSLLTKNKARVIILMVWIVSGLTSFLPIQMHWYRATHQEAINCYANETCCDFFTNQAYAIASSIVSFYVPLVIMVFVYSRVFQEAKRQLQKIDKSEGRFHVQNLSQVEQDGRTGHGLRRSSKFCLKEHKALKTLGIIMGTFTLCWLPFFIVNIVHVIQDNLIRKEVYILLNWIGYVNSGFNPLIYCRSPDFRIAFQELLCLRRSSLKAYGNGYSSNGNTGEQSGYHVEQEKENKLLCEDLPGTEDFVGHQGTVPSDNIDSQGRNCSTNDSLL

Row | SMILES | Potency [1] | Potency [2] | Potency [3] | outcome [4] | outcome [5] | Potency [6] | Potency [7] | Potency [8] | Potency [9] | Potency [10] | Potency [11] | Potency [12] | Potency [13] | Potency [14] | Potency [15] | Potency [16] | Potency [17] | Potency [18] | Potency [19] | Potency [20]
1 | NS(=O)(=O)c1cc(C2(O)NC(=O)c3ccccc32)ccc1Cl (stereo not drawn) | inactive | inactive | inactive | inactive | inactive | inactive | inactive | inactive | inactive | inactive | inactive | inactive | inactive | inactive | inactive |  |  |  |  | 
2 | C=CS(=O)(=O)O | inactive | inactive | inactive | inactive | inactive | inactive | inactive | inactive | inactive | inactive |  | inactive | inactive | inactive | inactive | inactive | inactive | inactive | inactive | inactive
3 | CCOC(=O)c1ccc(NC(=O)CN2CCCCC2)cc1 | inactive | inactive | inactive | inactive | inactive | inactive | inactive | inactive | inactive | inactive |  | inactive | inactive | inactive | inactive | inactive | inactive | inactive | inactive | inactive
4 | C=COCC(C)C | inactive | inactive | inactive | inactive | inactive | inactive | inactive | inactive | inactive | inactive |  | inactive | inactive | inactive | inactive | inactive | inactive | inactive | inactive | inactive
5 | Nc1ccc(S(=O)(=O)O)c(N)c1 | inactive | inactive | inactive | inactive | inactive | inactive | inactive | inactive | inactive | inactive |  | inactive | inactive |  | inactive | inactive | inactive | inactive | inactive | inactive
6 | CC(C)(Sc1cc(C(C)(C)C)c(O)c(C(C)(C)C)c1)Sc1cc(C(C)(C)C)c(O)c(C(C)(C)C)c1 | inactive | inactive | inactive | inactive | inactive | inactive | inactive | inactive | inactive | inactive | inactive | inactive | inactive |  | inactive |  |  |  |  | 
7 | Nc1ccc2cc(S(=O)(=O)O)ccc2c1 | inactive | inactive | inactive | inactive | inactive | inactive | inactive | inactive | inactive | inactive |  | inactive | inactive | inactive |  | inactive | inactive | inactive | inactive | inactive
8 | Cc1ccccc1N1C(=O)c2cc(S(N)(=O)=O)c(Cl)cc2NC1C (stereo not drawn) | inactive | inactive | inactive | inactive | inactive | inactive | inactive | inactive | inactive | inactive | inactive |  | inactive |  | inactive |  |  |  |  | 
9 | CNS(=O)(=O)Cc1ccc2[nH]cc(CCN(C)C)c2c1 | inactive | inactive | inactive | inactive | inactive | inactive | inactive | inactive | inactive | inactive | inactive |  | inactive | inactive | inactive |  |  |  |  | inactive
10 | Cc1ccccc1N1CCN(CCc2nnc3n2CCCC3)CC1 | inactive | inactive | inactive | inactive | inactive | inactive | inactive | inactive | inactive | inactive | inactive | inactive | inactive | inactive | inactive |  |  |  |  | 
11 | O=C1CCC(C2CCCCC2)CC1 | inactive | inactive | inactive | inactive | inactive | inactive | inactive | inactive | inactive | inactive |  | inactive | inactive | inactive | inactive | inactive | inactive | inactive | inactive | inactive
12 | CC(=O)Nc1ccn(C2COC(COC(=O)c3ccccc3)O2)c(=O)n1 (stereo not drawn) | inactive | inactive | inactive | inactive | inactive | inactive | inactive | inactive | inactive | inactive |  |  | inactive | inactive | inactive | inactive | inactive | inactive | inactive | 
13 | CCC(O)C(C)(C)C (stereo not drawn) | inactive | inactive | inactive | inactive | inactive | inactive | inactive | inactive | inactive | inactive |  | inactive | inactive | inactive | inactive | inactive | inactive | inactive | inactive | 
14 | Nc1cc(C(F)(F)F)ccc1S | 26.6 µM (active) | 13.3 µM (active) | inactive | inactive | inactive | inactive | inactive | inactive | inactive | inactive |  |  | inactive | inactive | inactive | inactive | inactive | inactive | inactive | 
15 | CCCCCCC1CCCC(=O)O1 (stereo not drawn) | inactive | inactive | inactive | inactive | inactive | inactive | inactive | inactive | inactive | inactive |  |  | inactive | inactive | inactive | inactive | inactive | inactive | inactive | 
